PubChem BioAssay
Activity calls are given as the source filed them.

How the values were obtained:
[1] = tested on: Plasmodium falciparum Sir2 (PF13_0152, Sir2A); assay: pfSir2 binders on small-molecule microarrays, primary screen, biochemical, small-molecule microarray, 635 nm fluorescence (AID 1098); details: small-molecule microarray binding, fluorescence 635 nm; higher = more signal;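 also: score merges spot fluorescence intensity with its signal-to-noise ratio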
[2] = small-molecule microarray binders of probe aDKK1, primary screen, biochemical, biotinylated probe, 635/667 nm fluorescence (AID 1099); details: higher = more signal;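 also: score merges 667nm spot fluorescence with signal to noise across triplicate slides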
[3] = small-molecule microarray binders of probe aCHRDL2, primary screen, biochemical, biotinylated probe, 635/667 nm fluorescence (AID 1100); details: higher = more signal
[4] = splicing luciferase reporter signal modulators, primary screen, spliceosome inhibition project, cell-based, HEK293, splice +/- reporter (AID 1101); details: luminescence, 24 h, higher = more signal, called active from +8 up or from −8 down;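 also: HEK293 cells carrying a splicing-competent luciferase reporter gene; test concentration not given here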
[5] = molecular target: Fibroblast growth factor 10 (Homo sapiens) (UniProt O15520); assay: FGF10 binders on small-molecule microarrays, primary screen, biochemical, small-molecule microarray, 635 nm fluorescence (AID 1102); details: FGF10 binding, fluorescence 635 nm, higher = more signal
Sequence of Fibroblast growth factor 10 (Homo sapiens) (O15520 whole entry, looked up): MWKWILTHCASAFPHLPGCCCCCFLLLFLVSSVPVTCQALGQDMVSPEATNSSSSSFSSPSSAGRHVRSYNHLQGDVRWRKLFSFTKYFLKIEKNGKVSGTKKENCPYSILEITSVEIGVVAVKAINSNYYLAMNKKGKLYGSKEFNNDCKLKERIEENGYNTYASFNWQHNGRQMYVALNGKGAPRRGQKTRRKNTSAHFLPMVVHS

[6] = tested on: glycogen synthase kinase-3 (GSK3A per assay name; protocol says GSK3B); assay: GSK3 binders on small-molecule microarrays, primary screen, biochemical, small-molecule microarray, 635 nm fluorescence, GSK3A (AID 1103); details: small-molecule microarray binding, fluorescence 635 nm; higher = more signal; also: the record names both GSK3A and GSK3B
[7] = molecular target: Epidermal growth factor receptor (Homo sapiens) (UniProt P00533); assay: EGFR binders on small-molecule microarrays, primary screen, biochemical, small-molecule microarray, 635 nm fluorescence (AID 1104); details: EGFR binding, higher = more signal;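 also: score merges 667 nm emission intensity with spot signal to noise over triplicate slides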
Sequence of Epidermal growth factor receptor (Homo sapiens) (P00533 whole entry, looked up): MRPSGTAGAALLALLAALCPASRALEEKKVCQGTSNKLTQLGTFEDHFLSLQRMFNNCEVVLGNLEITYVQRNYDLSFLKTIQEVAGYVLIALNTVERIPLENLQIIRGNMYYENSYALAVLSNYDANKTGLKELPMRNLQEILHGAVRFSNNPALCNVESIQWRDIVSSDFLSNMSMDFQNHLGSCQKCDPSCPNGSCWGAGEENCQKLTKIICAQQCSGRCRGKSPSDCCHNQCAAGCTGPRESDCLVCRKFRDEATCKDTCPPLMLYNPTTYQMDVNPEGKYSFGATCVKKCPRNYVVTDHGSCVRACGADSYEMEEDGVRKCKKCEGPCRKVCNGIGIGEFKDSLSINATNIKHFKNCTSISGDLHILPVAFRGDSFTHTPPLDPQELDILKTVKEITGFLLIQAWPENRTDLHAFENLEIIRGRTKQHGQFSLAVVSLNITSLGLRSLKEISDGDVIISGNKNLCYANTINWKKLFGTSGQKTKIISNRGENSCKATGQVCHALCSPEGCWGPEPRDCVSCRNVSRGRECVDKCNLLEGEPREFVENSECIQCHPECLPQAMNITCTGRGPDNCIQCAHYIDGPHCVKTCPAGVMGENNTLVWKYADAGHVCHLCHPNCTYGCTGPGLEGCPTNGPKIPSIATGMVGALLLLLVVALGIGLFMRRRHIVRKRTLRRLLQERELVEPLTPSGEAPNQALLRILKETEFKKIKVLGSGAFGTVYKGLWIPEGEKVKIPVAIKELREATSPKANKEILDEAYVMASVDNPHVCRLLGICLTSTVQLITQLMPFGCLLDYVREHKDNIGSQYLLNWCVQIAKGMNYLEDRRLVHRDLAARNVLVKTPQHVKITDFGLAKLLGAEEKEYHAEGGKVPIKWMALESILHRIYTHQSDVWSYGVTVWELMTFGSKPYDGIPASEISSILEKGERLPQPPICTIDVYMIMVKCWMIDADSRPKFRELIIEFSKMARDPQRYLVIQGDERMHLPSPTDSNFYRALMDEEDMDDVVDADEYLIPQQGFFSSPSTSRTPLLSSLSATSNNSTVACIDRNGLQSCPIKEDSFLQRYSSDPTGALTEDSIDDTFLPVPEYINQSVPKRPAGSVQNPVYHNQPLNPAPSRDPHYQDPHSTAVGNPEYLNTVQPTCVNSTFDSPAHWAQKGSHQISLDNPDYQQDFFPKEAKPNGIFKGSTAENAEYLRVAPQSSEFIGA

[8] = molecular target: Follistatin-related protein 3 (Homo sapiens) (UniProt O95633); assay: FSTL3 binders on small-molecule microarrays, primary screen, biochemical, small-molecule microarray, 635 nm fluorescence (AID 1105); details: FSTL3 binding, higher = more signal;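 also: score merges emission near 667 nm and signal to noise per printed spot across three slides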
Sequence of Follistatin-related protein 3 (Homo sapiens) (O95633 whole entry, looked up): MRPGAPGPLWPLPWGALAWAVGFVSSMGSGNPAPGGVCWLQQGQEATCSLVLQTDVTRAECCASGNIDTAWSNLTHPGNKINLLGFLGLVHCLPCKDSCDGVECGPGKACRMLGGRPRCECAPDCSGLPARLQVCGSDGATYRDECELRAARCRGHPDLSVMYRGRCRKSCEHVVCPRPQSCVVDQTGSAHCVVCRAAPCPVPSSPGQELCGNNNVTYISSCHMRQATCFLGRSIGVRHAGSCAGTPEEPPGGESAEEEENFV

[9] = molecular target: Dickkopf-related protein 1 (Homo sapiens) (UniProt O94907); assay: DKK1 binders on small-molecule microarrays, primary screen, biochemical, small-molecule microarray, 635 nm fluorescence scan (AID 1106); details: DKK1 binding, higher = more signal;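 also: score merges emission near 667 nm with signal to noise over three replicate slides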
Sequence of Dickkopf-related protein 1 (Homo sapiens) (O94907 whole entry, looked up): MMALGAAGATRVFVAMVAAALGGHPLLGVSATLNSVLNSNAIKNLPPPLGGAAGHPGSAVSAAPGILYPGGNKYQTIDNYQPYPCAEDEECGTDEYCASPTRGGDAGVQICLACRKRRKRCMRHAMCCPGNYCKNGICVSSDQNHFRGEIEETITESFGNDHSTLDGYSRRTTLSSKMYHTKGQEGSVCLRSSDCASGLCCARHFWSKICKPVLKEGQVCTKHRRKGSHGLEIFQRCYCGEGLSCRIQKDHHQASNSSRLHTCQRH

[10] = tested on: Inhibin beta A chain (activin A); assay: INHBA (activin A) binders on microarrays, primary screen, biochemical, small-molecule microarray, 635 nm fluorescence scan (AID 1107); details: small-molecule microarray binding, higher = more signal;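 also: mouse activin A protein probed at 4.33 µg/mL on printed slides; score merges bound-protein fluorescence near 667 nm with spot signal-to-noise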
[11] = tested on: Human papillomavirus type 1a protein E7 (residues 44-93); assay: HPV1a E7 fragment binders on microarrays, primary screen, biochemical, small-molecule microarray, residues 44-93, 635 nm fluorescence (AID 1108); details: small-molecule microarray binding, fluorescence 635 nm; higher = more signal;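 also: E7 fragment applied at 1 µg/mL in TBST for 1 h at 4 C; score combines spot fluorescence with its signal to noise ratio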
[12] = modulators of HCV replicon luciferase signal, primary screen, HCV replication inhibitor project, Huh7 cells, luciferase reporter (AID 1109); details: 48 h, higher = more signal;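 also: huh7 hepatoma cells harbouring a luciferase neomycin HCV replicon reporter; luciferase luminescence as measure of HCV replicon replication; test concentration not given here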
[13] = molecular target: Left-right determination factor 2 (Homo sapiens) (UniProt O00292); assay: LEFTY2 binders on small-molecule microarrays, primary screen, biochemical, small-molecule microarray, 635 nm fluorescence scan (AID 1110); details: LEFTY2 binding, higher = more signal
Sequence of Left-right determination factor 2 (Homo sapiens) (O00292 whole entry, looked up): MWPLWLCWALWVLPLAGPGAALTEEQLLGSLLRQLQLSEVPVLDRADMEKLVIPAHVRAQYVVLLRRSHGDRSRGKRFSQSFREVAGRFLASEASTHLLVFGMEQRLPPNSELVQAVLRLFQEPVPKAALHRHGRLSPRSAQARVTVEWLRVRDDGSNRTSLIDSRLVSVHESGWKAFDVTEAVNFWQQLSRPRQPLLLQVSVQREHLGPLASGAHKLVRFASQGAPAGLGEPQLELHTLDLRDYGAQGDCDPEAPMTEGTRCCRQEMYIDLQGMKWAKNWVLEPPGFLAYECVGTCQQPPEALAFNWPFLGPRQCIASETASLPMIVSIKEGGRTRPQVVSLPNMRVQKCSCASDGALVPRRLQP

[14] = molecular target: Calmodulin-1 (Homo sapiens) (UniProt P0DP23); assay: CALM1 binders on microarrays, EGTA buffer, profiling panel, biochemical, small-molecule microarray, Cy5-labelled CALM1 (AID 1111); details: Cy5-CALM1 binding fluorescence, higher = more signal;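 also: labelled calmodulin applied in Tris saline Tween buffer holding calcium plus EGTA and DTT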
[15] = molecular target: Calmodulin-1 (Homo sapiens) (UniProt P0DP23); assay: calcium-bound CALM1 binders on microarrays, profiling panel, artefact control for SMM control-protein annotation, biochemical, small-molecule microarray, Cy5-labelled CALM1, plus calcium (AID 1112); details: Cy5-CALM1 binding fluorescence, higher = more signal;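 also: score merges spot fluorescence with signal to noise from triplicate slides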
[16] = small-molecule microarray binders of probe aWnt5a, primary screen, biochemical, biotinylated probe, 635/667 nm fluorescence (AID 1113); details: higher = more signal;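 also: score merges 667 nm fluorescence intensity with signal-to-noise per printed feature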
[17] = small-molecule microarray binders of probe aShh, primary screen, biochemical, biotinylated probe, 635/667 nm fluorescence (AID 1114); details: higher = more signal;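 also: probe is biotin-labelled aShh protein from a stem cell growth factor screen; measures binding of labelled protein to compounds printed on the slide; score merges feature fluorescence at 667 nm with signal-to-noise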
[18] = small-molecule microarray binders of probe aNog, primary screen, biochemical, biotinylated probe, 635/667 nm fluorescence (AID 1115); details: higher = more signal;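 also: probe is biotinylated aNog protein used at 0.15 µg/mL for 1 h at 4 C; z-score combines 667 nm fluorescence of each spot with its signal to noise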
[19] = molecular target: Torsin-1A-interacting protein 1 (Homo sapiens) (UniProt Q5JTV8); assay: LAP1 binders from COS7 cell lysate, primary screen, small-molecule microarray, 635/667 nm fluorescence (AID 1116); details: COS7-hLAP1 lysate binding, 635 nm fluorescence, higher = more signal
Sequence of Torsin-1A-interacting protein 1 (Homo sapiens) (Q5JTV8 whole entry, looked up): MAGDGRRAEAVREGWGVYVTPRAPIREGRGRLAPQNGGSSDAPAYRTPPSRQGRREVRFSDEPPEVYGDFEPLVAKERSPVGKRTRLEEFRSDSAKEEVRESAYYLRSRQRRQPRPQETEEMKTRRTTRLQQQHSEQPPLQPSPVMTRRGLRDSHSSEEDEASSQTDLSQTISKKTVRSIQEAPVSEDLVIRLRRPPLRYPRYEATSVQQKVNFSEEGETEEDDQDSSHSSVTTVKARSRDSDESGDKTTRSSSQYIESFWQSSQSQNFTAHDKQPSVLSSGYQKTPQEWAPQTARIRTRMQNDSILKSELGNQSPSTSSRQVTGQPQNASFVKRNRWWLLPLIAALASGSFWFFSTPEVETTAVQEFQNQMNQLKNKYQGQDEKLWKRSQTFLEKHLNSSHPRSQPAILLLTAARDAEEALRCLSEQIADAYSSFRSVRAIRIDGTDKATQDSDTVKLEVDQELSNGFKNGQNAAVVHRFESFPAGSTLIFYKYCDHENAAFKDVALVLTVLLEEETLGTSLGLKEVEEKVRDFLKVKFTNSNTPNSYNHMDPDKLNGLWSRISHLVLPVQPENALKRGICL

[20] = molecular target: Alpha-bungarotoxin (Bungarus multicinctus) (UniProt P60615); assay: alpha-bungarotoxin binders on microarray, profiling panel, artefact control for SMM control protein annotation, biochemical, small-molecule microarray, Alexa647 label, 635/667 nm fluorescence (AID 1117); details: alpha-BTX-A647 binding fluorescence, higher = more signal
Sequence of Alpha-bungarotoxin (Bungarus multicinctus) (P60615 whole entry, looked up): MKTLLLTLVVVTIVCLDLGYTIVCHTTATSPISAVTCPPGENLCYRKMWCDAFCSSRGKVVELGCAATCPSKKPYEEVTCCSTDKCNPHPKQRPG

Row | Compound | composite z-score [1] | composite z-score [2] | composite z-score [3] | z-score [4] | composite z-score [5] | composite z-score [6] | composite z-score [7] | composite z-score [8] | composite z-score [9] | composite z-score [10] | composite z-score [11] | z-score [12] | composite z-score [13] | composite z-score [14] | composite z-score [15] | composite z-score [16] | composite z-score [17] | composite z-score [18] | composite z-score [19] | composite z-score [20]
1 | COCCOC(=O)N1C(=O)[C@@]2(c3cc(C#CCC(C(=O)OC)C(=O)OC)ccc31)[C@H](c1ccccc1OCCO)N1[C@H](c3ccccc3)[C@H](c3ccccc3)OC(=O)[C@H]1[C@@H]2C(N)=O | 1.38 | 0.152 | 0.188 | -5.03 (inactive) | 1.22 | 1.31 | 0.249 | 1.13 | 0.451 | 0.0274 | 0.22 | -2.2 | 0.32 | 1.25 | 0.648 | 0.027 | -0.0055 | 0.141 | 1.21 | 2.37
2 | O=C1O[C@H](c2ccccc2)[C@H](c2ccccc2)N2[C@H]1[C@@H](C(=O)Nc1nc3ccccc3s1)[C@]1(C(=O)Nc3ccccc31)[C@H]2c1ccc(O)cc1 | 1.57 | -0.0334 | 0.126 | -0.449 (inactive) | 0.939 | 1.08 | 0.598 | 1.31 | 1.11 | 0.435 | 1.35 | -1.35 | 0.684 | 0.281 | -0.322 | -0.0903 | -0.138 | -0.0272 | 0.536 | 1.27
3 | O=C1N(CCS(=O)(=O)c2ccccc2)Cc2ccccc2[C@H]2OC(c3ccc(OCCCO)cc3)=N[C@@]12CCS(=O)(=O)c1ccccc1 | 1.55 | 0.883 | 1.13 | -0.872 (inactive) | 1.03 | 0.916 | 0.423 | 0.411 | 0.13 | 1.03 | 0.961 | -1.55 | 0.558 | 1.25 | 0.38 | 0.115 | 0.0348 | 0.763 | 1.41 | 1.97
4 | COc1ccc([Si](C)(C)[C@H]2[C@H](CCn3cc(CCO)nn3)O[C@@]3(C(=O)N(Cc4ccc(N5CCOC5=O)cc4)c4ccccc43)[C@@H]2C)cc1 | 1.51 | -0.0848 | 0.236 | -0.188 (inactive) | 0.209 | 0.625 | -0.0252 | 0.642 | 0.141 | 0.766 | 0.469 | -4.2 | -0.129 | 0.122 | 0.0117 | -0.124 | 0.0469 | 0.0581 | 1.03 | 1.27
5 | C=CCC(OC(C)=O)[C@@H]1[C@@H](N(Cc2cccc3ccccc23)C(=O)c2ccc(C)cc2)c2cc(OCCCO)ccc2N1C(=O)Cc1ccc(OC)cc1 (stereo not given in full) | 0.102 | -0.413 | -0.281 | -1.53 (inactive) | -0.104 | 0.0349 | 0.254 | 0.492 | 0.576 | 1.05 | 0.332 | -0.22 | -0.248 | 0.327 | -0.0943 | -0.124 | 0.0278 | -0.198 | 0.0873 | 0.215
6 | CN(C)CCCNC(=O)[C@@]1(Cc2ccccc2I)c2ccccc2C(=O)N(Cc2ccccc2C(F)(F)F)[C@H]1c1ccc(CO)cc1 | 0.278 | 0.234 | 0.86 | -1.55 (inactive) | -0.75 | 0.391 | -1.62 | -1.34 | -1.33 | 0.094 | 0.973 | -3.4 | -1.2 | -0.327 | -0.149 | -0.176 | -0.138 | 0.612 | 0.283 | 0.376
7 | COC(=O)[C@@]1(Cc2ccccc2)[C@H]2c3cc(C(=O)N4CCCC4)n(C)c3C[C@H]2CN1C(=O)c1ccccc1 | 0.762 | 1.23 | 0.892 | -1.91 (inactive) | -0.175 | 0.237 | -0.141 | 0.803 | -0.477 | 1.1 | 0.123 | -1.45 | -0.302 | 2.57 | 0.961 | -0.0481 | -0.2 | 0.268 | 1.28 | 0.455
8 | O=C1C2C=CC(C(O)c3cccs3)N(Nc3ccccc3F)C2C(=O)N1c1ccccc1 (stereo not given) | 0.87 | 0.266 | 0.541 | -0.743 (inactive) | 0.092 | 0.308 | 0.0444 | 0.224 | -0.0382 | 0.804 | 0.749 | 0.124 | -0.0883 | 0.0073 | -0.65 | 0.0633 | 0.0723 | -0.126 | 0.543 | 0.825
9 | CCOC(=O)[C@H]1C[C@H]2O[C@@]23C[C@H]1C(=O)N1CCCC1[C@@H]3O[Si](C)(C)C(C)(C)C (stereo not given in full) | -0.169 | -0.199 | -0.528 | 0.376 (inactive) | 0.476 | -0.445 | -0.694 | -0.198 | 0.0691 | 0.198 | -0.917 | -0.633 | -0.0688 | -0.821 | -0.392 | -0.184 | -0.138 | -0.202 | -0.132 | -0.789
10 | CCOC(=O)C[C@H]1[C@H](OC(=O)c2ccc(-c3ccccc3)cc2)[C@@H](NC(=O)Cc2ccc(OC)cc2)c2cc(OCCCO)ccc2N1C(=O)c1ccc2ccccc2n1 | 0.042 | 0.593 | 0.294 | -1.05 (inactive) | 0.181 | 0.267 | -0.127 | 0.367 | 0.0289 | 0.827 | 1.13 | -1.92 | 0.0394 | 0.882 | -0.0431 | 0.0068 | -0.282 | -0.201 | -0.0103 | 0.0263
11 | CCOC(=O)C1=CC[C@@H](c2ccccc2)N(S(=O)(=O)c2ccc(C)cc2)[C@H]1C(=O)OCC | -0.0664 | 0.955 | 1.02 | -0.287 (inactive) | 0.605 | 1.13 | 0.117 | 0.533 | -0.249 | 1.04 | 0.841 | -3.08 | -0.0319 | 0.784 | 0.289 | 0.177 | 0.77 | 0.137 | 0.962 | 0.384
